Data published in PubChem BioAssay (NCI).
This is part of a sample that, as a whole, favours compounds with a hit. Of some 83,000 tested, about 20% had one in any assay.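 Cells were grown in 96-well plates and exposed to the test compound at a single concentration for 48 hours; results are reported as percent growth, with values below 10 considered active.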 Active and inactive are the calls of the source.

Legend:
Experiment in all cases: NCI-60 one-dose screen, 48 h (100 = growth as untreated, 0 = no growth, -100 = all killed)
NCI-H23 lung = conditions: 10 µM unless noted
NCI-H226 lung = conditions: 10 µM unless noted
NCI-H322M lung = conditions: 10 µM unless noted
NCI-H460 lung = conditions: 10 µM unless noted
HOP-92 NSCLC = conditions: 10 µM unless noted
A549/ATCC NSCLC = conditions: 10 µM unless noted
786-0 renal = conditions: 10 µM unless noted
COLO 205 colon = conditions: 10 µM unless noted
NCI-H522 lung = conditions: 10 µM
HOP-62 NSCLC = conditions: 10 µM unless noted

Measured: growth

CC(=O)[C@H]1CC[C@H]2[C@@H]3C[C@H](C)C4=CC(=O)CC[C@]4(C)[C@H]3C(=O)C[C@]12C
inactive: NCI-H23 lung 102% | NCI-H226 lung 104% | NCI-H322M lung 117% | NCI-H460 lung 107% | HOP-92 NSCLC 85.3% | A549/ATCC NSCLC 98.7% | 786-0 renal 112% | COLO 205 colon 94.3%

CC[C@@H](C)/C=C(C)/C=C/C(O)=C1\C(=O)N[C@@H](Cc2ccc(OC(=O)[C@@](OC)(c3ccccc3)C(F)(F)F)cc2)C1=O
inactive: NCI-H23 lung 99.2% | NCI-H226 lung 104% | NCI-H322M lung 91% | NCI-H460 lung 79.8% | HOP-92 NSCLC 41.5% | A549/ATCC NSCLC 97.2% | 786-0 renal 90.8% | COLO 205 colon 118%

c1ccc2nc(N/N=C3\CCCCC3C3CCCCC3)ccc2c1 (centres undefined)
inactive: NCI-H23 lung 40.1% | NCI-H226 lung 53.8% | NCI-H322M lung 64.5% | NCI-H460 lung 39.7% | NCI-H522 lung 60% | 786-0 renal 48.6% | COLO 205 colon 41%
active: HOP-92 NSCLC -11.3%

COc1cc(/C=C2\SC(N3CCCCC3)=NC2=O)ccc1OCCCCCCOc1ccc(/C=C2\SC(N3CCCCC3)=NC2=O)cc1OC
inactive: NCI-H322M lung 48.3% | HOP-92 NSCLC 32.2% | 786-0 renal 50.5%
active: NCI-H23 lung 5.35% | NCI-H226 lung -20.1% | NCI-H460 lung -45.4%

N#CC(C#N)C(C#N)C#N
inactive: NCI-H23 lung 97.7% | NCI-H226 lung 99.9% | NCI-H322M lung 103% | NCI-H460 lung 105% | HOP-92 NSCLC 102% | A549/ATCC NSCLC 79% | 786-0 renal 101% | COLO 205 colon 99.3%

Cc1ccc(/C=C/C(=O)c2ccc(F)cc2)s1
inactive: NCI-H23 lung 85% | NCI-H226 lung 85.1% | NCI-H322M lung 94.2% | NCI-H460 lung 80.6% | HOP-92 NSCLC 64% | NCI-H522 lung 62.8% | 786-0 renal 76.7% | COLO 205 colon 108%

O=C(Nc1nn2c(-c3cc(C(F)(F)F)cc(C(F)(F)F)c3)nnc2s1)C1CCCC1
active: NCI-H23 lung -2.97% | NCI-H226 lung 9.1% | NCI-H322M lung 4.33% | HOP-62 NSCLC 8.91% | NCI-H460 lung 3.63% | A549/ATCC NSCLC 7.1% | COLO 205 colon -82.5%

C=C1CC[C@@H]2[C@](C)(COC(C)=O)[C@H](OC(C)=O)CC[C@@]2(C)[C@@H]1CC(NCc1ccccc1)C1=CCOC1=O (some centres undefined)
inactive: NCI-H23 lung 57.4% | NCI-H226 lung 11.4% | NCI-H322M lung 77% | NCI-H460 lung 48.4% | HOP-92 NSCLC 41.7% | A549/ATCC NSCLC 49.2% | 786-0 renal 71.4% | COLO 205 colon 45.6%

CC1(C)CC2(C)CC(=O)C1C(C(=O)O)C2C(=O)O (centres undefined)
inactive: NCI-H23 lung 106% | NCI-H226 lung 107% | NCI-H322M lung 104% | HOP-62 NSCLC 105% | NCI-H460 lung 112% | A549/ATCC NSCLC 109% | 786-0 renal 123% | COLO 205 colon 107%

C(=C1c2ccccc2-c2ccccc21)c1ccccn1
inactive: NCI-H23 lung 79.9% | NCI-H226 lung 99.6% | NCI-H322M lung 89.1% | HOP-62 NSCLC 71.7% | NCI-H460 lung 83.8% | 786-0 renal 87.2% | COLO 205 colon 84.9%

Cc1sc2nc3c4ccccc4c(NCCCN(C)C)nn3c(=O)c2c1C
inactive: NCI-H23 lung 60.9% | NCI-H226 lung 42.8% | NCI-H322M lung 83.1% | NCI-H460 lung 23.6% | HOP-92 NSCLC 29% | A549/ATCC NSCLC 15% | 786-0 renal 55.7%
active: COLO 205 colon -57.4%

O=C1C=CC(=O)N1c1ccccc1N1C(=O)C=CC1=O
inactive: NCI-H23 lung 115% | NCI-H226 lung 101% | NCI-H322M lung 122% | NCI-H460 lung 111% | HOP-92 NSCLC 82.8% | A549/ATCC NSCLC 121% | 786-0 renal 110% | COLO 205 colon 57.7%

N=C1c2nc3n(c2C(=O)c2nc4n(c21)CCCCC4)CCCCC3
inactive: NCI-H23 lung 97.3% | NCI-H226 lung 98.3% | NCI-H322M lung 110% | NCI-H460 lung 92.6% | HOP-92 NSCLC 126% | 786-0 renal 120%

CCOC(CNCc1cc(C)c2[nH]c3ccccc3c2c1C)OCC
active: COLO 205 colon -25.4%
inactive: NCI-H23 lung 82.2% | NCI-H226 lung 70% | NCI-H322M lung 83.2% | NCI-H460 lung 89.1% | HOP-92 NSCLC 64.1% | A549/ATCC NSCLC 81% | 786-0 renal 65%

COc1ccc([N+](=O)[O-])c(S(=O)(=O)c2ccc(Cl)cc2)n1
inactive: NCI-H23 lung 81.9% | NCI-H226 lung 91.2% | NCI-H322M lung 106% | NCI-H460 lung 98.1% | HOP-92 NSCLC 63.1% | 786-0 renal 70.1% | COLO 205 colon 25.2%

CCSCC1CC(O)(c2ccccc2)C(c2ccccc2)C(c2ccc(Cl)cc2)O1 (centres undefined)
active: NCI-H226 lung -1.26% | NCI-H460 lung -45.8% | HOP-92 NSCLC -3.51% | A549/ATCC NSCLC -23.1% | 786-0 renal 3.26% | COLO 205 colon -100%
inactive: NCI-H23 lung 14.7% | NCI-H322M lung 18%

CCSc1nc(-c2ccco2)n2nc(-c3ccco3)cc2n1
inactive: NCI-H23 lung 93.5% | NCI-H226 lung 90.7% | NCI-H322M lung 117% | HOP-62 NSCLC 100% | NCI-H460 lung 92.1% | 786-0 renal 111% | COLO 205 colon 114%

Cc1nn(-c2nc3ccccc3s2)c(C)c1Oc1ccccc1O
inactive: NCI-H23 lung 109% | NCI-H226 lung 80.5% | NCI-H322M lung 101% | NCI-H460 lung 24.6% | HOP-92 NSCLC 93.2% | NCI-H522 lung 59.9% | 786-0 renal 89.2% | COLO 205 colon 92.3%

CCSc1nc(-c2cccs2)n2nc(-c3ccco3)cc2n1
inactive: NCI-H23 lung 95% | NCI-H226 lung 94.9% | NCI-H322M lung 116% | NCI-H460 lung 104% | HOP-92 NSCLC 71.3% | NCI-H522 lung 91.8% | 786-0 renal 113%

CCN(CC)CCOCC[C@H]1CC[C@H]2[C@@H]3[C@H](C)Cc4cc(OS(N)(=O)=O)ccc4[C@H]3CC[C@]12C
active: NCI-H23 lung -87.4% | NCI-H226 lung -61.9% | NCI-H322M lung -24.9% | NCI-H460 lung -85.2% | HOP-92 NSCLC -88.2% | A549/ATCC NSCLC -90.2% | 786-0 renal -99.6% | COLO 205 colon -78.5%

Cc1cc2c(cc1C)[n+](Cc1ccc3ccccc3c1)cn2Cc1ccc2ccccc2c1
active: NCI-H23 lung -71.8% | NCI-H226 lung -25.5% | NCI-H322M lung -8.28% | NCI-H460 lung -76.8% | HOP-92 NSCLC -80.8% | A549/ATCC NSCLC -71.3% | 786-0 renal -88.9% | COLO 205 colon -67.8%

CCCCCN1C(=O)CCC1=O
inactive: NCI-H23 lung 110% | NCI-H226 lung 101% | NCI-H322M lung 110% | HOP-62 NSCLC 92.9% | NCI-H460 lung 120% | A549/ATCC NSCLC 99% | 786-0 renal 111% | COLO 205 colon 99.4%

CCN(CC)c1ccc(/C=C/C(=O)c2cccc(NS(C)(=O)=O)c2)cc1
inactive: NCI-H23 lung 18.7% | NCI-H226 lung 43.1% | NCI-H322M lung 89% | NCI-H460 lung 42.3% | HOP-92 NSCLC 19.9% | 786-0 renal 32.3% | COLO 205 colon 62.3%
active: NCI-H522 lung 4.67%

COc1ccc(C2=NN(C(C)=O)C(c3c(C)nn(-c4ccccc4)c3N3CCOCC3)C2)cc1 (centres undefined)
inactive: NCI-H23 lung 100% | NCI-H226 lung 92.1% | NCI-H322M lung 101% | NCI-H460 lung 98.7% | HOP-92 NSCLC 86.9% | A549/ATCC NSCLC 85.5% | 786-0 renal 93% | COLO 205 colon 90.9%

CCSc1ncc(Br)c(Sc2nc(N)nc3nc[nH]c23)n1
inactive: NCI-H23 lung 37.9% | NCI-H226 lung 65.4% | NCI-H322M lung 89.1% | NCI-H460 lung 46.6% | HOP-92 NSCLC 31.6% | NCI-H522 lung 59% | 786-0 renal 33.6% | COLO 205 colon 110%

C[C@@H]1CN(c2nc3c(cc2F)c(=O)c(C(=O)O)cn3C(C)(C)C)C[C@H](C)N1
inactive: NCI-H23 lung 95.2% | NCI-H226 lung 91% | NCI-H322M lung 93.7% | NCI-H460 lung 107% | HOP-92 NSCLC 71.6% | A549/ATCC NSCLC 99.9% | 786-0 renal 112% | COLO 205 colon 110%

CC1CC=CCC1C1OCC(C)(C)CO1 (centres undefined)
inactive: NCI-H23 lung 108% | NCI-H226 lung 99.9% | NCI-H322M lung 105% | NCI-H460 lung 109% | HOP-92 NSCLC 106% | A549/ATCC NSCLC 96.7% | 786-0 renal 97.6% | COLO 205 colon 111%

CC(C)N(Cc1ccccc1)c1c(Cl)ssc1=O
inactive: NCI-H23 lung 106% | NCI-H226 lung 101% | NCI-H322M lung 109% | NCI-H460 lung 109% | HOP-92 NSCLC 82.5% | A549/ATCC NSCLC 88.8% | 786-0 renal 102% | COLO 205 colon 106%

COc1cc(/C=N/OC(=O)Nc2ccccc2)cc(OC)c1OC
inactive: NCI-H23 lung 107% | NCI-H226 lung 96% | NCI-H322M lung 92.2% | NCI-H460 lung 109% | HOP-92 NSCLC 74.6% | NCI-H522 lung 86.2% | 786-0 renal 103% | COLO 205 colon 107%

COc1c(O)cc2c(c1CC=C(C)C)OC(=O)c1c(cc(O)c(CC=C(C)C)c1O)O2
inactive: NCI-H226 lung 88.1% | NCI-H322M lung 77.1% | HOP-92 NSCLC 54.6% | A549/ATCC NSCLC 57.1% | 786-0 renal 19.3% | COLO 205 colon 107%
active: NCI-H23 lung -8.77% | NCI-H460 lung 9.47%

CCOC(=O)C1=CCC(n2cc(C)c(=O)[nH]c2=O)O1 (centres undefined)
inactive: NCI-H23 lung 102% | NCI-H226 lung 89.5% | NCI-H322M lung 101% | NCI-H460 lung 114% | HOP-92 NSCLC 65% | A549/ATCC NSCLC 96.7% | 786-0 renal 105% | COLO 205 colon 90.1%
